Results filed as inconclusive are left out. The source made the active and inactive calls. Unless noted, calls come from the whole dose curve; as a rule, active = well fitted curve in the direction sought with a large enough effect in the repeat runs; inconclusive = weak or mixed curves; inactive = no such curve, though single readings can be large; an effect the other way counts as inactive or inconclusive.
Columns and labels:
[1] = qHTS assay for small molecule agonists of the p53 signaling pathway (AID 651631; calls by dose curve; note: nearly all actives have a fitted effect of over 15% in size)
In short: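 Quantitative high-throughput format: 4,000 p53RE-bla HCT-116 cells/well, 5 h pre-incubation, 16 h compound exposure at 37 °C, 2 h room-temperature substrate step, fluorescence intensity measured.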

[2] = qHTS assay for small molecules that induce genotoxicity in human embryonic kidney cells expressing luciferase-tagged ATAD5 (AID 651632); note: nearly all actives have a fitted effect of over 15% in size
In short: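 Increased luciferase signal from ATAD5-tagged reporter cells indicates DNA-damage-driven ATAD5 induction. HEK293T cells are treated for 16 hr at 37C before detection with Amplite.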

[3] = qHTS assay for small molecule agonists of the p53 signaling pathway - cell viability (AID 651633; calls by dose curve;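 note: p53RE-bla HCT reporter cells with a stable beta-lactamase p53 reporter; series mostly up to about 83 µM; nearly all actives have a fitted effect of over 30% in size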)
In short: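 p53RE-bla cells were treated with compound for 16 hours at 37 C. Cytotoxicity was then measured as CellTiter-Glo luminescence after 30 min at room temperature.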

[4] = qHTS assay for small molecules that induce genotoxicity in human embryonic kidney cells expressing luciferase-tagged ATAD5 - cell viability (AID 651634; calls by dose curve; note: nearly all actives have a fitted effect of over 25% in size)
In short: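 Cytotoxicity counterscreen in HEK293T cells bearing an ATAD5-luciferase reporter: live-cell protease activity measured by CellTiter-Fluor fluorescence after 15.5 hr compound exposure.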

[5] = qHTS assay for small molecule disruptors of the mitochondrial membrane potential - cell viability (AID 720634; calls by dose curve;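 note: human HepG2 liver cancer cells; series mostly up to about 83 µM; nearly all actives have a fitted effect of over 20% in size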)
In short: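 After overnight attachment at 37 C, HepG2 cells received compound or DMSO vehicle for 1 hr. Viability is then taken from ATP-driven luminescence following a 30 min room-temperature CellTiter-Glo step.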

[6] = qHTS assay to test for compound auto fluorescence at 590 nm (red) in HepG2 cells (AID 720674)
In short: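 HepG2 cells, 2,000 per well in MEM with 10% FBS, attached overnight at 37 C, then got 23 nL compound or DMSO. After 1 hr at 37 C, 5% CO2, red fluorescence was read at 540/590 nm against Rose Bengal sodium as reference.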

[7] = qHTS assay to test for compound auto fluorescence at 535 nm (green) in HepG2 cells (AID 720675)
[8] = qHTS assay to test for compound auto fluorescence at 460 nm (blue) in HEK293 cells (AID 720678)
In short: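 Triamterene serves as the blue fluorophore standard. Compound signal at 405/460 nm is read in HEK293 wells (2,000 cells, 10% dialyzed FBS) after overnight treatment at 37C.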

[9] = qHTS assay to test for compound auto fluorescence at 590 nm (red) in HEK293 cells (AID 720679)
In short: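 We plated HEK293 cells in 10% dialyzed FBS medium, let them adhere for 4-5 hr, then added 23 nL compound. Overnight at 37C and 5% CO2 preceded fluorescence measurement at 540/590nm.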

[10] = qHTS assay to test for compound auto fluorescence at 535 nm (green) in HEK293 cells (AID 720680)
[11] = qHTS assay to test for compound auto fluorescence at 460 nm (blue) in HEK293 cell free culture (AID 720681)
In short: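 Compounds were added to cell-free DMEM with 10% FBS and fluorescence read directly. The blue channel used 405 nm excitation and 460 nm emission, with triamterene as the reference fluorophore.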

[12] = qHTS assay to test for compound auto fluorescence at 535 nm (green) in HEK293 cell free culture (AID 720682)
In short: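 Measurement is a direct plate read of green fluorescence (485 nm in, 535 nm out) after compound addition to serum-supplemented DMEM lacking cells, with fluorescein used to express intensities.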

[13] = qHTS assay to test for compound auto fluorescence at 590 nm (red) in HEK293 cell free culture (AID 720683)
In short: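 Cell-free wells of DMEM with 10% FBS received compound, and intrinsic fluorescence was read at excitation/emission 540/590 nm. Values expressed as equivalence to Rose Bengal sodium.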

[14] = qHTS assay to test for compound auto fluorescence at 590 nm (red) in HepG2 cell free culture (AID 720684)
In short: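 Compound was pinned into wells holding MEM with 10% FBS and no cells, and red fluorescence was read at Ex/Em 540/590 nm. Signal is expressed as auto fluorescence equivalency relative to Rose Bengal sodium.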

[15] = qHTS assay to test for compound auto fluorescence at 460 nm (blue) in HepG2 cell free culture (AID 720685)
In short: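 Compound (23 nL) or DMSO pinned into cell-free MEM with 10% FBS; blue fluorescence read at 405/460 nm excitation/emission, expressed as auto-fluorescence equivalency to triamterene.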

[16] = qHTS assay to test for compound auto fluorescence at 535 nm (green) in HepG2 cell free culture (AID 720686)
[17] = qHTS assay to test for compound auto fluorescence at 460 nm (blue) in HepG2 cells (AID 720687)
In short: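 HepG2 cells in MEM with 10% FBS, attached overnight at 37 C, were exposed to compound or DMSO for 1 hr at 37 C, 5% CO2. Blue fluorescence was read at 405/460 nm, with triamterene as reference fluorophore.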

[18] = target: Glucocorticoid receptor (Homo sapiens) (UniProt P04150); test: qHTS assay to identify small molecule agonists of the glucocorticoid receptor (GR) signaling pathway (AID 720691; active = well fitted activation curve with a large enough effect in the signal ratio in the repeat runs, not every such curve was filed as active; the % refers to the signal ratio)
In short: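 Agonist mode in a HeLa line carrying a GRE-controlled beta-lactamase reporter. Compounds act for 18 h at 37 C before a 2 h room-temperature FRET substrate step and fluorescence reading.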

[19] = qHTS assay for small molecule disruptors of the mitochondrial membrane potential (AID 720635); note: potency is the fitted concentration of half-maximal effect
In short: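 HepG2 cells exposed to compound 1 hr at 37C, then Mito-MPS dye 30 min. Ratio read of aggregate (540/590 nm) versus monomer (490/535 nm) fluorescence.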

[20] = target: Glucocorticoid receptor (Homo sapiens) (UniProt P04150); test: qHTS assay to identify small molecule antagonists of the glucocorticoid receptor (GR) signaling pathway (AID 720692; active = well fitted inhibition curve with a large enough effect in the signal ratio in the repeat runs, not every such curve was filed as active; the % refers to the signal ratio)
In short: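 Cells plated, rested 4 h at 37 C/5% CO2; compounds in DMSO pin-transferred; dexamethasone added to 5 nM final; 18 h at 37 C; B/G FRET substrate added, 2 h room temperature; fluorescence measured.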
% is set by controls: 0 for no effect and ±100 for the full control effect.

Glucocorticoid receptor (Homo sapiens), sequence (P04150 whole entry, looked up): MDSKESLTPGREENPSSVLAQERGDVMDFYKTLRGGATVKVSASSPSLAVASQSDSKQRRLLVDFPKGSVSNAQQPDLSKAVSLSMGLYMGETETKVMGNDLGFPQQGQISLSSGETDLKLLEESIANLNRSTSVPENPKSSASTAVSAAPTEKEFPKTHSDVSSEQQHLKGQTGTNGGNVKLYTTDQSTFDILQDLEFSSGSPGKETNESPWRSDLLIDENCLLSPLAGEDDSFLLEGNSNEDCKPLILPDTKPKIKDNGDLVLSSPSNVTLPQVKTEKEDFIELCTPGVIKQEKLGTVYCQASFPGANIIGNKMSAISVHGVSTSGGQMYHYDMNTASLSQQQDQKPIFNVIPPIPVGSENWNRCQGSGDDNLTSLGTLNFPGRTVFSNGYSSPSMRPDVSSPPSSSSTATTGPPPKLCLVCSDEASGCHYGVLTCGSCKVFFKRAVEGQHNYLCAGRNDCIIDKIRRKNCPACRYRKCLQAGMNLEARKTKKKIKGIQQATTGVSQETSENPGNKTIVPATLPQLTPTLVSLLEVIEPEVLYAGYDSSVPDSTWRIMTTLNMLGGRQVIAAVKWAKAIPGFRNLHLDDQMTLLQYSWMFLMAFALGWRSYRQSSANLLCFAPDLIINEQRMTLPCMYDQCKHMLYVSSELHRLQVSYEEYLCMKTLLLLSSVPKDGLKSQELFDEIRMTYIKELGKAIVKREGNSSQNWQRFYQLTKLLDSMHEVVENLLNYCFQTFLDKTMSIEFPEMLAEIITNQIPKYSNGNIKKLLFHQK

ICCc1ccccc1
inactive: Potency [1] | Potency [2] | Potency [3] | Potency [4] | Potency [5] | outcome [6] | outcome [7] | outcome [8] | outcome [9] | outcome [10] | outcome [11] | outcome [12] | outcome [13] | outcome [14] | outcome [15] | outcome [16] | outcome [17]

OCCN1CCN(CCO)CC1
inactive: Potency [1] | Potency [2] | Potency [3] | Potency [4] | Potency [5] | outcome [7] | outcome [8] | outcome [9] | outcome [10] | outcome [11] | outcome [12] | outcome [13] | outcome [14] | outcome [15] | outcome [17] | Potency [18]

CC(C)c1ccccc1
inactive: Potency [1] | Potency [2] | Potency [3] | Potency [5] | Potency [19] | outcome [6] | outcome [7] | outcome [8] | outcome [9] | outcome [10] | outcome [11] | outcome [12] | outcome [14] | outcome [15] | outcome [16] | outcome [17] | Potency [18] | Potency [20]

CCCCCCC
inactive: Potency [1] | Potency [2] | Potency [4] | Potency [5] | Potency [19] | outcome [7] | outcome [8] | outcome [9] | outcome [10] | outcome [11] | outcome [12] | outcome [13] | outcome [14] | outcome [16] | Potency [18]

CC(C)(C)c1cccc(O)c1
inactive: Potency [1] | Potency [2] | Potency [3] | Potency [5] | outcome [6] | outcome [8] | outcome [9] | outcome [10] | outcome [11] | outcome [12] | outcome [13] | outcome [14] | outcome [15] | outcome [16] | outcome [17] | Potency [18] | Potency [20]
active: Potency [19] 48.6 µM

CC(=O)Nc1ccc(C)c(Cl)c1
inactive: Potency [1] | Potency [2] | Potency [3] | Potency [5] | outcome [6] | outcome [7] | outcome [8] | outcome [9] | outcome [10] | outcome [11] | outcome [12] | outcome [13] | outcome [14] | outcome [15] | outcome [16] | outcome [17] | Potency [18] | Potency [20]

O=Cc1ccc(F)c(Br)c1
inactive: Potency [1] | Potency [2] | Potency [4] | Potency [5] | Potency [19] | outcome [6] | outcome [7] | outcome [8] | outcome [9] | outcome [10] | outcome [11] | outcome [12] | outcome [13] | outcome [14] | outcome [15] | outcome [16] | outcome [17]

OCc1ccccc1O
inactive: Potency [1] | Potency [3] | Potency [4] | Potency [5] | Potency [19] | outcome [6] | outcome [7] | outcome [8] | outcome [9] | outcome [10] | outcome [11] | outcome [12] | outcome [13] | outcome [14] | outcome [15] | outcome [16] | Potency [18] | Potency [20]

CCC(=O)Nc1ccc(O)cc1
inactive: Potency [1] | Potency [2] | Potency [5] | Potency [19] | outcome [6] | outcome [7] | outcome [8] | outcome [9] | outcome [10] | outcome [11] | outcome [12] | outcome [13] | outcome [14] | outcome [17] | Potency [18] | Potency [20]

C[C@@H]1CN(c2c(F)c(N)c3c(=O)c(C(=O)O)cn(C4CC4)c3c2F)C[C@H](C)N1
inactive: Potency [1] | Potency [2] | Potency [3] | Potency [5] | Potency [19] | outcome [7] | outcome [8] | outcome [9] | outcome [10] | outcome [11] | outcome [12] | outcome [14] | outcome [15] | outcome [16] | outcome [17] | Potency [20]

NNS(=O)(=O)c1ccc(Oc2ccc(S(=O)(=O)NN)cc2)cc1
inactive: Potency [1] | Potency [2] | Potency [4] | Potency [5] | outcome [6] | outcome [7] | outcome [8] | outcome [9] | outcome [10] | outcome [11] | outcome [12] | outcome [13] | outcome [14] | outcome [15] | outcome [16] | outcome [17]

OCCN(CCO)CCN(CCO)CCO
inactive: Potency [1] | Potency [2] | Potency [4] | Potency [5] | Potency [19] | outcome [6] | outcome [8] | outcome [9] | outcome [10] | outcome [11] | outcome [12] | outcome [14] | outcome [15] | outcome [16] | outcome [17] | Potency [18] | Potency [20]

CN(C)C(=O)NC1(c2ccccc2)CCN(CCC[C@]2(c3ccc(Cl)c(Cl)c3)CCCN(C(=O)c3ccccc3)C2)CC1
inactive: Potency [1] | Potency [2] | Potency [3] | Potency [5] | fluorescence, relative to Rose Bengal [6] -0.128% [at 18.6 µM] | fluorescence, % of fluorescein control [7] 0.0153% [at 18.6 µM] | fluorescence, % of triamterene [8] -0.0808% [at 18.6 µM] | fluorescence, % of fluorescent control [9] -0.621% [at 18.6 µM] | fluorescence, % of fluorescein [10] -0.116% [at 18.6 µM] | fluorescence, % of fluorescent control [11] 0.05% [at 18.6 µM] | activity change [12] 0.0134% [at 18.6 µM] | fluorescence, % of Rose Bengal [14] -0.0596% [at 18.6 µM] | fluorescence, % of fluorescent control [15] -0.114% [at 18.6 µM] | fluorescence, % of fluorescein control [16] 0.0302% [at 18.6 µM] | fluorescence, % of fluorescent control [17] -0.0586% [at 18.6 µM] | Potency [18] | Potency [20]

CCCCCCCCOC(=O)CCCCCCCCC(=O)OCCCCCCCC
inactive: Potency [1] | Potency [2] | Potency [4] | Potency [5] | outcome [6] | outcome [8] | outcome [10] | outcome [11] | outcome [12] | outcome [13] | outcome [14] | outcome [15] | outcome [16] | outcome [17] | Potency [18] | Potency [20]

CCCCC1CCC(=O)O1 (stereo not drawn)
inactive: Potency [1] | Potency [2] | Potency [3] | Potency [5] | Potency [19] | outcome [7] | outcome [8] | outcome [9] | outcome [10] | outcome [11] | outcome [12] | outcome [13] | outcome [14] | outcome [15] | outcome [16] | outcome [17] | Potency [18] | Potency [20]

— PubChem BioAssay (Tox21)
